# Where “and” joins values, the source holds several entries; their conditions need not be identical. Equal values may be shown once. Inconclusive results are not listed. Calls of active or inactive are those of the source.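 The calls were made as follows, unless noted: active = normalized viability below 100% at a tested concentration; inactive = the rest.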
# Experiments:
# [1] = growth inhibition of DIPG glioma cells, dose response, cell-based, SU-DIPG-XIII, MIPE4.0, CellTiter-Glo, qHTS (AID 1347061; cut-off not given, nearly all actives have AC50 up to about 37 µM;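 also: cells exposed to compound for 48 hours before readout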); conditions: SU-DIPG-XIII viability, CellTiter-Glo ATP luminescence
# [2] = growth inhibition of DIPG glioma cells, dose response, cell-based, JHH-DIPG-1, MIPE4.0, CellTiter-Glo, qHTS (AID 1347062; cut-off not given, nearly all actives have AC50 up to about 27 µM;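 also: cells exposed to compound for two days before readout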); conditions: JHH-DIPG-1 viability, CellTiter-Glo ATP luminescence
# [3] = viability loss in pontine glioma line – cell-based, SU-DIPG-XXV, MIPE5.0, CellTiter-Glo, qHTS, dose response (AID 1347065; cut-off not given, nearly all actives have AC50 up to about 26 µM;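 also: cells exposed to compound for 48 hours before ATP readout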); conditions: CellTiter-Glo ATP luminescence
# [4] = SU-DIPG-VI glioma cell viability, MIPE4.0 library, CellTiter-Glo luminescence, qHTS (AID 1347066; cut-off not given, nearly all actives have AC50 up to about 30 µM;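 also: cells exposed to compound for 48 hours before readout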); conditions: CellTiter-Glo ATP luminescence
# [5] = SU-DIPG-XXV glioma cell viability, MIPE5.0 library, qHTS (AID 1347068; cut-off not given, nearly all actives have IC50 up to about 30 µM)
# [6] = sensitizers of A549 cells to miR-34 induction, primary screen, imaging, A549 dox-inducible miR-34, nuclei and caspase counts (AID 1347080;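 active = compounds whose cell count with miR-34 switched on is under 0.7 times the count with it off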); conditions: A549 miR-34 inducible, Hoechst nuclei count, 48 h
# [7] = survival rescue of mitochondrial mutant cells in low glucose, primary screen, MELAS cybrids, Rieske KO mouse fibroblasts, CellTiter-Glo (AID 1508586;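 active = mean z-score across replicates of 1.96 or higher in either the MELAS or the Rieske mutant cell line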;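 also: z relative to plate mean and SD of compound and empty wells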)
# [8] = ovarian cancer cell viability with rucaparib, profiling panel, oncology-focused library, rucaparib conditional (AID 1508598); conditions: patient-derived ovarian cancer cells, CellTiter-Glo viability, 144 h, stronger effect = lower value
# [9] = modifiers of HSF1 nuclear foci, imaging, Selleck Cancer Library (AID 1347162; in the data active = plate-normalised HSF1 focus index below about 0.46); conditions: human cells, at 10 µM; SSMD: measured here: HSF1 foci SSMD mean; cell count: measured here: cell number; plate-normalised HSF1 focus index: stronger effect = lower value
# [10] = LFS_MB_P medulloblastoma growth inhibition, cell-based, chromothripsis tumors, cisplatin or BGB combos (AID 1671449; in the data active = inhibition above about 80%;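 also: cells exposed for 96 hours; 0% = vehicle DMSO and 100% = killing by high DMSO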); conditions: LFS_MB_P medulloblastoma cells
# [11] = HDN33 neuroblastoma growth inhibition, cell-based, chromothripsis tumors, cisplatin or BGB combos (AID 1671450; in the data active = inhibition above about 80%;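 also: cells exposed to compound for four days; 0% = vehicle DMSO and 100% = cell killing by high DMSO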); conditions: HDN33 neuroblastoma cells, stronger effect = higher value
# [12] = ICB984 medulloblastoma cell growth inhibition, synergistic combos for chromothripsis tumors, cisplatin or BGB combos (AID 1671451; call rule not given here;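 also: cells exposed for 96 hours before readout; 0% = vehicle DMSO and 100% = killing by high DMSO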); conditions: ICB984 medulloblastoma cells, drug combinations, stronger effect = higher value
# [13] = HTB85 osteosarcoma cell growth inhibition, synergistic combos for chromothripsis tumors, BGB or cisplatin IC20 combos (AID 1671453; in the data active = inhibition above about 80%;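 also: cells exposed for 96 hours before readout; 0% = vehicle DMSO and 100% = high DMSO killing control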); conditions: HTB85 osteosarcoma cells, drug combinations, stronger effect = higher value
# [14] = MDA-MB-436 breast carcinoma cell growth inhibition, synergistic combos for chromothripsis tumors, BGB or cisplatin combos (AID 1671458; call rule not given here;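 also: cells exposed for 96 hours; 0% = vehicle DMSO and 100% = killing by high DMSO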); conditions: MDA-MB-436 breast carcinoma growth inhibition, drug combinations, stronger effect = higher value
# [15] = growth inhibition of BT084 medulloblastoma cells, cell-based, ICGC_MB145, cisplatin and BGB IC40 combos (AID 1671461; in the data active = inhibition above about 80%;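 also: cells exposed to drugs for 96 hours; 0% = vehicle DMSO and 100% = high DMSO full killing control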); conditions: drug combinations, stronger effect = higher value
# [16] = growth inhibition of RCMB18 medulloblastoma cells, cell-based, cisplatin and BGB IC40 combos (AID 1671462; in the data active = inhibition above about 80%;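 also: cells exposed to compound for four days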); conditions: stronger effect = higher value
# [17] = growth inhibition of CRL1545 osteosarcoma cells, cell-based, cisplatin and BGB IC20 combos (AID 1671464; in the data active = inhibition above about 80%;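 also: cells exposed to compound for 96 hours before readout; 0% = vehicle DMSO and 100% = high DMSO killing control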); conditions: stronger effect = higher value
# [18] = growth inhibition of DIPG glioma cells, dose response, cell-based, SU-DIPG-IV, MIPE4.0, CellTiter-Glo, qHTS (AID 1347063; cut-off not given, nearly all actives have AC50 up to about 30 µM;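 also: compound exposure lasted 48 hours before the viability readout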); conditions: SU-DIPG-IV viability, CellTiter-Glo ATP luminescence
# [19] = measured here: with BGB IC20 combination, at 0.5 µM
# [20] = measured here: with cisplatin IC20 combination, at 0.5 µM
structure (smiles),measurement,setting,value
Cc1cccc(Nc2nc(-c3ccncc3)cs2)c1,outcome,[1],inactive
same,AC50,[2],20.9 µM (active)
same,AC50,[3],20.9 µM (active)
same,outcome,[4],inactive
same,outcome,[5],inactive
same,fold change,"[6]; stronger effect = lower value, cell number ratio, induced over uninduced",0.988 (inactive) and 0.935 (inactive)
same,fold change,[6]; measured here: relative caspase fold change +Dox/-Dox,0.542 and 0.911
same,cell count,"[6]; measured here: total cells with miR-34 induction, stronger effect = lower value",4770 and 4650
same,cell count,[6]; measured here: total cells without miR-34 induction,4820 and 4970
same,z-score,"[7]; MELAS cybrid survival, CellTiter-Glo 48 h, stronger effect = higher value",-0.247 (inactive)
same,z-score,"[7]; Rieske KO mouse fibroblast survival, CellTiter-Glo 72 h",1.01
same,viability,"[8]; at 0.000305 µM, OCI-C5x cells, with rucaparib 10 µM, 100% = cells with rucaparib alone",109% (inactive)
same,viability,"[8]; at 0.000305 µM, OCI-C5x cells, without rucaparib",111% (inactive)
same,viability,"[8]; at 0.000305 µM, OCI-P5x cells, with rucaparib 20 µM, 100% = cells with rucaparib alone",88.3% (active)
same,viability,"[8]; at 0.000305 µM, OCI-P5x cells, without rucaparib",86.6% (active)
same,viability,"[8]; at 0.00122 µM, OCI-C5x cells, with rucaparib 10 µM, 100% = cells with rucaparib alone",108% (inactive)
same,viability,"[8]; at 0.00122 µM, OCI-C5x cells, without rucaparib",108% (inactive)
same,viability,"[8]; at 0.00122 µM, OCI-P5x cells, with rucaparib 20 µM, 100% = cells with rucaparib alone",95.8% (active)
same,viability,"[8]; at 0.00122 µM, OCI-P5x cells, without rucaparib",93.7% (active)
same,viability,"[8]; at 0.00488 µM, OCI-C5x cells, with rucaparib 10 µM, 100% = cells with rucaparib alone",114% (inactive)
same,viability,"[8]; at 0.00488 µM, OCI-C5x cells, without rucaparib",106% (inactive)
same,viability,"[8]; at 0.00488 µM, OCI-P5x cells, with rucaparib 20 µM, 100% = cells with rucaparib alone",75.1% (active)
same,viability,"[8]; at 0.00488 µM, OCI-P5x cells, without rucaparib",94.9% (active)
same,viability,"[8]; at 0.0195 µM, OCI-C5x cells, with rucaparib 10 µM, 100% = cells with rucaparib alone",112% (inactive)
same,viability,"[8]; at 0.0195 µM, OCI-C5x cells, without rucaparib",112% (inactive)
same,viability,"[8]; at 0.0195 µM, OCI-P5x cells, with rucaparib 20 µM, 100% = cells with rucaparib alone",110% (inactive)
same,viability,"[8]; at 0.0195 µM, OCI-P5x cells, without rucaparib",89.5% (active)
same,viability,"[8]; at 0.0781 µM, OCI-C5x cells, with rucaparib 10 µM, 100% = cells with rucaparib alone",107% (inactive)
same,viability,"[8]; at 0.0781 µM, OCI-C5x cells, without rucaparib",108% (inactive)
same,viability,"[8]; at 0.0781 µM, OCI-P5x cells, with rucaparib 20 µM, 100% = cells with rucaparib alone",102% (inactive)
same,viability,"[8]; at 0.0781 µM, OCI-P5x cells, without rucaparib",101% (inactive)
same,viability,"[8]; at 0.313 µM, OCI-C5x cells, with rucaparib 10 µM, 100% = cells with rucaparib alone",115% (inactive)
same,viability,"[8]; at 0.313 µM, OCI-C5x cells, without rucaparib",106% (inactive)
same,viability,"[8]; at 0.313 µM, OCI-P5x cells, with rucaparib 20 µM, 100% = cells with rucaparib alone",104% (inactive)
same,viability,"[8]; at 0.313 µM, OCI-P5x cells, without rucaparib",95.3% (active)
same,viability,"[8]; at 1.25 µM, OCI-C5x cells, with rucaparib 10 µM, 100% = cells with rucaparib alone",129% (inactive)
same,viability,"[8]; at 1.25 µM, OCI-C5x cells, without rucaparib",115% (inactive)
same,viability,"[8]; at 1.25 µM, OCI-P5x cells, with rucaparib 20 µM, 100% = cells with rucaparib alone",101% (inactive)
same,viability,"[8]; at 1.25 µM, OCI-P5x cells, without rucaparib",98.4% (active)
same,viability,"[8]; at 5 µM, OCI-C5x cells, with rucaparib 10 µM, 100% = cells with rucaparib alone",157% (inactive)
same,viability,"[8]; at 5 µM, OCI-C5x cells, without rucaparib",136% (inactive)
same,viability,"[8]; at 5 µM, OCI-P5x cells, with rucaparib 20 µM, 100% = cells with rucaparib alone",82.2% (active)
same,viability,"[8]; at 5 µM, OCI-P5x cells, without rucaparib",110% (inactive)
COc1cc2ncnc(-n3nc(-c4ccccn4)nc3N)c2cc1OC,AC50,[1],23.5 µM (active)
same,AC50,[2],18.7 µM (active)
same,AC50,[3],10.5 µM (active)
same,outcome,[4],inactive
same,outcome,[5],inactive
same,SSMD,[9],1.68
same,cell count,[9],7810
same,plate-normalised HSF1 focus index,[9],1.06 (inactive)
same,inhibition,"[10]; at 0.5 µM, stronger effect = higher value",-19.6% (inactive)
same,inhibition,"[10]; measured here: combination with BGB IC20, at 0.005 µM",-6.46%
same,inhibition,"[10]; measured here: combination with BGB IC40, at 0.005 µM",-12%
same,inhibition,"[10]; measured here: combination with BGB IC40, at 0.05 µM",-14.8%
same,inhibition,"[10]; measured here: combination with cisplatin, at 0.5 µM, stronger effect = higher value",-28.9%
same,inhibition,"[10]; measured here: combination with cisplatin, at 5 µM, stronger effect = higher value",3.9%
same,inhibition,"[11]; BGB combo, at 5 µM",-0.513%
same,inhibition,[11]; at 0.5 µM,-39.2% (inactive)
same,inhibition,"[11]; cisplatin combo, at 5 µM",11.6%
same,inhibition,[11]; [19],-47.1%
same,inhibition,[11]; [20],-45.4%
same,inhibition,"[11]; single agent, at 5 µM",27.9%
same,inhibition,"[12]; BGB IC20 combo, at 0.005 µM",8.82%
same,inhibition,"[12]; BGB IC40 combo, at 0.005 µM",-28.2%
same,inhibition,"[12]; BGB IC40 combo, at 0.05 µM",-13.5%
same,inhibition,[12]; at 0.5 µM,-27.7% (inactive)
same,inhibition,"[12]; cisplatin combo, at 0.05 µM",-18%
same,inhibition,"[12]; cisplatin combo, at 0.5 µM",-47.4%
same,inhibition,"[12]; cisplatin combo, at 5 µM",-33.3%
same,inhibition,"[12]; measured here: 5 uM single agent, at 5 µM",-7.48%
same,inhibition,[13]; at 0.5 µM,-23% (inactive)
same,inhibition,"[13]; measured here: with BGB IC20, at 0.5 µM",-35.6%
same,inhibition,"[13]; measured here: with BGB IC20, at 5 µM",15.3%
same,inhibition,"[13]; measured here: with cisplatin IC20, at 0.5 µM",-19.3%
same,inhibition,"[13]; measured here: with cisplatin IC20, at 5 µM",25.5%
same,inhibition,"[13]; single agent, at 5 µM",39.7%
same,inhibition,[14]; at 0.5 µM,-17.5% (inactive)
same,inhibition,"[14]; measured here: BGB combination, at 0.5 µM",-21.1%
same,inhibition,"[14]; measured here: BGB combination, at 5 µM",-18.6%
same,inhibition,"[14]; measured here: cisplatin combination, at 0.5 µM",-13.3%
same,inhibition,"[14]; measured here: cisplatin combination, at 5 µM",-24.4%
same,inhibition,[15]; at 0.5 µM,0.0685% (inactive)
same,inhibition,"[15]; cisplatin combination, at 0.5 µM",7.09%
same,inhibition,"[15]; cisplatin combination, at 5 µM",63.7%
same,inhibition,"[15]; measured here: BGB IC40 combination 0.05 uM, at 0.05 µM",69%
same,inhibition,"[15]; single agent, at 5 µM",13.7%
same,inhibition,[16]; at 0.5 µM,-14.5% (inactive)
same,inhibition,"[16]; cisplatin combo, at 5 µM",36.5%
same,inhibition,"[16]; measured here: BGB IC40 combination, at 0.05 µM",-31.7%
same,inhibition,"[16]; measured here: combination with cisplatin, at 0.5 µM",-5.13%
same,inhibition,"[16]; single agent, at 5 µM",-24.7%
same,inhibition,[17]; at 0.5 µM,-59.7% (inactive)
same,inhibition,[17]; [19],-65.7%
same,inhibition,[17]; [20],-56.7%
same,inhibition,"[17]; single agent, at 0.05 µM",-35.9%
same,inhibition,"[17]; single agent, at 5 µM",-52.5%
CCOc1ccccc1OCCNC(C)Cc1ccc(OC)c(S(N)(=O)=O)c1 (stereo not given),outcome,[1],inactive
same,outcome,[18],inactive
same,outcome,[4],inactive
